PNC inhibitor: High Content Assay for Compounds that inhibit the Assembly of the Perinucleolar Compartment | PC3M PTB-GFP, PNC prevalence imaging, 16 h; active compounds read low | 3.1% of 140,000 active | activity change (PNC), negative = inhibition, % at 10 µM;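 active = readout at or below -70, meaning at least 70% loss of cells showing the perinucleolar compartment, a nuclear body marking cancer cells; inconclusive = readout between -30 and a set limit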
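Compounds are pinned in duplicate onto adhered PC3M cells stably expressing GFP-tagged PTB and incubated 16 h at 37 C. Cells are then fixed, nuclei stained with Hoechst, and PNC-positive cells counted.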
HPGD block: qHTS Assay for Inhibitors of HPGD (15-Hydroxyprostaglandin Dehydrogenase) | purified HPGD, NADH fluorescence kinetic, PGE2 substrate | Potency, µM, usual class: inhibitors | 4.3% of 150,000 active
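NADH formation kinetics: reaction with 30 uM PGE2 and 1 mM NAD+ (final), 20 nM enzyme, Tris-HCl pH 8 with Tween 20, after 15 min compound preincubation at room temperature. Fluorescence change, last versus first of five reads.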
ALDH1A1 inh: qHTS Assay for Inhibitors of Aldehyde Dehydrogenase 1 (ALDH1A1); Aldehyde dehydrogenase 1A1 (Homo sapiens), P00352; Purified ALDH1A1, NADH fluorescence, propionaldehyde substrate; Potency, µM (series often up to 75.3 µM), usual class: inhibitors; 7.3% of 220,000 active
Target sequence (P00352 whole entry, looked up): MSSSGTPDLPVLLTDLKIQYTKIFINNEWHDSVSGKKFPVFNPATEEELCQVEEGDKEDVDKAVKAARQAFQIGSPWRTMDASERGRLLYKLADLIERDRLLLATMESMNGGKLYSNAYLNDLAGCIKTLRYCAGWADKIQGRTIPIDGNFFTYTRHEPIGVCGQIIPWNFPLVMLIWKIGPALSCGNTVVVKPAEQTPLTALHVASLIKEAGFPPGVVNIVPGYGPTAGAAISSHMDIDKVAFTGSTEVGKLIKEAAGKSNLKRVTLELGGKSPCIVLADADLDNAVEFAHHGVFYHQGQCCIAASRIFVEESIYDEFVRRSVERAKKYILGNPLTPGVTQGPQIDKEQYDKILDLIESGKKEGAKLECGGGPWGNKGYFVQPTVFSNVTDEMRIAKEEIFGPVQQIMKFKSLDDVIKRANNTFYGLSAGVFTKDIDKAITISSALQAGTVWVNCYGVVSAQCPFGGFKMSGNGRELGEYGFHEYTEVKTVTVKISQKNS
Numbers stand for hits; n = inactive; u = inconclusive; x = no result shown; ! = not confirmed by another sample; [ ] = dose if it differs, or a comment. This is a sample that favours compounds with a hit; in the whole collection about 11% have one here. Unless noted, calls follow the shape of the dose curve; as a rule, active = well fitted inhibition curve with a large enough effect (not every such curve was filed as active); inconclusive = small, poorly fitted or top-dose-only effect, or another doubt; inactive = no such curve, though single readings can be large or run the other way.

SMILES	PNC inhibitor	HPGD block	ALDH1A1 inh
CCO[C@@H]1OC(C(=O)N2CCOCC2)=C[C@H](c2ccc(C(F)(F)F)cc2)[C@H]1CCCO	x	x	n
Cc1cc(C(=O)OCC(=O)Nc2ccccc2[N+](=O)[O-])c2ccccc2n1	n	n	n
CC(C)COC(=O)COc1cc(Cl)c(Cl)cc1Cl	x	n	n
COC(=O)C1CCN(C(=O)c2sc3nc(-c4ccc(F)cc4)cn3c2C)CC1	n	n	n
COc1ccc(CCN2C(=O)C(O)=C(C(C)=O)C2c2ccccc2OC)cc1OC (centres undefined)	n	n	n
O=C(O)CC[P+](c1ccccc1)(c1ccccc1)c1ccccc1	x	n	n[13.5 µM]
Cn1c(SCC(=O)NCCNC(=O)CSc2nnc(C(F)(F)F)n2C)nnc1C(F)(F)F	n	n	n
O=C(Nc1ccc(NC(=O)c2cccs2)cc1)c1ccco1	n	n	n
C=CCNC(=S)NCCCCC1NC(=S)N(CC=C)C1=O (centres undefined)	n	n	n
N=C1c2ccccc2CN1c1ccc(N2CCOCC2)c(S(=O)(=O)Nc2ccc(Cl)cc2)c1	x	x	1.78µM
Cc1noc(C)c1CSc1nnnn1-c1ccc(Cl)cc1	n	n	u
CNC(=O)Cn1nc(-c2ccc(C)c(S(=O)(=O)N(C)C)c2)c2ccccc2c1=O	n	n	n
Cc1cc(NC(=O)CCl)n(-c2nc3ccccc3s2)n1	x	x	4µM
O=C(CSCc1ccccc1)Nc1nccs1	n	n	n
CCN=C(NCC)SC1CC(=O)N(c2ccc(OC)cc2)C1=O (centres undefined)	n	n	u
CC(C)NCc1c(O)c(Br)cc2oc3c(c12)CCCC3	u	n	n
CC(=O)n1cc(-c2ccncc2)c2ccccc21	n	n	n
CCOC(=O)c1sc(NC(=O)COC(=O)Cn2cnc3ccccc32)c(C(=O)OCC)c1C	-97	n	u
CN1C(=O)/C(=N/OC(=O)c2ccccc2)c2ccccc21	n	14µM	u
O=C(NNC(=O)c1cnccn1)c1cccc([N+](=O)[O-])c1	n	n	u
Cn1c(-c2ccc(F)cc2)cnc1NCc1ccccc1	u	n	u
CCn1c(=O)cc(SCC(=O)NCc2ccco2)c2ccccc21	n	u	u
O=C(CCCCCN1C(=O)c2ccccc2C1=O)NCc1ccco1	n	11µM	n
COc1ccc2c(c1)c1nnc(SCC(=O)N3C(C)CCCC3C)nc1n2C (centres undefined)	n	11.2µM	u
O=C1C=CC(=O)N1c1cccc(-c2ccccc2)c1	x	x	0.02µM
SMILES	PNC inhibitor	HPGD block	ALDH1A1 inh
Cc1ccc2[nH]c3c(c2c1)CN(C(=O)CN1CC(C)OC(C)C1)CC3 (centres undefined)	u	n	11.2µM
CCOc1ccc(-c2nn(-c3ccccc3)cc2/C=C2\SC(=S)N(C3CCS(=O)(=O)C3)C2=O)cc1 (centres undefined)	n	n	n
CNC(=O)CCCCCNS(=O)(=O)c1ccc(C)cc1	n	n	n
Cc1cc(C)c(C#N)c(SCc2nnc(-c3ccccc3)o2)n1	n	3.98µM	n
COC(c1ccccc1)c1nnc(CCC(=O)NCCC(C)C)o1 (centres undefined)	x	x	n
O=C(COc1ncnc2ccccc12)NCCCN1CCCC1=O	n	n	u
O=C1CC(SC(=NCc2ccc3c(c2)OCO3)Nc2ccccc2)C(=O)N1 (centres undefined)	-114.9	n	u
CCOc1cccc(=O)c2c(C)n(CC(=O)c3ccccc3)c(C)c12	x	x	8.91µM
COc1ccc(CCNC(=O)CCCCCN2C(=O)c3ccccc3C2=O)cc1	n	n	u
CCC(=O)N1CCc2cc(S(=O)(=O)NCCN3CCC(C)CC3)ccc21	n	n	n
Cc1ccc(N=C2C(=S)N(c3ccc(C)cc3)C(=N)N2/N=C/c2ccc(Cl)cc2)cc1	n	35.5µM	u
Cc1c(Cl)c([N+](=O)[O-])nn1CCCC(=O)Nc1ccc(Cl)cc1Cl	u	n	u
COC(=O)C1=C(C(C)=O)C(c2ccc(C(=O)OC)cc2)n2nnnc2N1 (centres undefined)	u	n	n
CCCCN(CC)C(=O)Cn1c(=O)sc2ccccc21	n	n	n
CCOC(=O)C1=C(SCC(=O)Nc2ccccc2)NC(=O)C(C#N)C12CCCCC2 (centres undefined)	n	n	12.6µM
NC(=O)NC(=O)CSc1nc(C2CCCCC2)n(-c2ccccc2)n1	n	n	n
CC(NCc1ccco1)C(=O)N1CCc2ccccc2C1 (centres undefined)	n	n	u
Clc1cccc(N/N=C/c2ccc(N3CCOCC3)s2)c1	n	n	11.2µM
CCn1c2ccc(F)cc2c2nnc(NN)nc21	n	n	7.1µM
Cn1cc([N+](=O)[O-])c(C(=O)Nc2cc(Oc3ccccc3)cc([N+](=O)[O-])c2)n1	-125	n	u
Cc1ccc(CN(C)CC(=O)Nc2ccc3c(c2)CCC3)cc1	x	x	n
C=CCNC(=S)N/N=C/c1ccc(-c2cc(Cl)ccc2Cl)o1	n	u	u
O=S1(=O)c2ccccc2N=NN1Cc1ccc(Cl)c(Cl)c1	n	5.62µM	2.51µM
CC1CN(CCOCCSc2ccccc2)CC(C)O1 (centres undefined)	x	x	n
CS(=O)(=O)Cc1cc(N2CCCC2)nc(-c2ccccc2)n1	x	x	n
SMILES	PNC inhibitor	HPGD block	ALDH1A1 inh
CNCCCOc1cccc(Oc2ccccc2)c1	x	x	n
C=C1C(=O)O[C@@H]2[C@H]3O[C@]3(C)CC/C=C(\C)CC[C@@H]12	x	x	13µM
OC[C@H]1O[C@@H](n2cnc3cncnc32)[C@H](O)[C@@H]1O	x	n	n
O=C(CC(=O)c1cccc([N+](=O)[O-])c1)Nc1ccccc1Cl	x	x	3.5µM
Nc1nnc(SCC(=O)Nc2cc(C(F)(F)F)ccc2N2CCOCC2)s1	n	n	n
COc1ccccc1N1CCN(C2CCN(C(=O)c3ccc(F)cc3)CC2)CC1	n	n	n
O=C(OCC(=O)c1cccs1)c1ccc(NC(=O)c2ccco2)cc1	n	n	17.8µM
CC(=O)N1CCC[C@@]2(CCN(C(=O)Nc3ccccc3)C2)C1	x	n	n
COc1ccccc1N1CCN(C[C@@H](O)COc2cccc3ccccc23)CC1	x	n	u
CSc1ccccc1NC(=O)c1ccc(Cl)s1	n	20µM	u
CC(C)(C)n1nnnc1C(c1ccc(C(F)(F)F)cc1)N(Cc1ccc(F)cc1)Cc1ccco1 (centres undefined)	-118.9	n	n
COc1ccc(N(C(=O)c2ccco2)C(C(=O)NC2CCCC2)c2ccc(N(C)C)cc2)cc1 (centres undefined)	n	n	2.51µM
Cn1c(CC(=O)Nc2ccc(Cl)c(Cl)c2)nnc1SCC(=O)N1CCN(c2ccccc2)CC1	u	n	n
CCOC(=O)C1CCCN(C(=O)c2ccccc2NC(C)=O)C1 (centres undefined)	u	n	n
COc1ccc(C(=O)NCCN2CCOCC2)c(OC)c1	x	x	n
COC(=O)c1ccccc1NC(=S)NC(NC(=O)c1ccccc1[N+](=O)[O-])C(Cl)(Cl)Cl (centres undefined)	n	n	u
CCOc1ccc(NC(=O)CSc2nnc(CCNC(=O)c3ccc(OC)cc3)n2C)cc1	n	n	n
Cc1nc(N2CCC(C)CC2)c2c(C)c(C(=O)O)sc2n1	n	20µM	n
CN(C(=O)c1ccc(OC2CCN(CCc3ccccc3)CC2)cc1)C1CCCCC1	x	x	n
Cc1ccc(C(=O)N2CCN(c3ccc(NC(=S)NC(=O)c4cccs4)cc3)CC2)cc1	x	x	14µM
